Experimental data as given in PubChem BioAssay AID504332 (National Center for Advancing Translational Sciences (NCATS), 2011).
Values joined by “and” are separate entries in the source; they are usually repeats but may differ in a detail not shown here. Equal values may be shown once. Out of some 350,000 compounds screened, about 31,000 (8.9%) were called active. Not shown: some 15% with an inconclusive outcome. The sample holds actives, similar compounds and a random draw of the others, so the mix is not that of the screen. The call rests on the fitted dose curve; in most records, active means well fitted inhibition curve with a large enough effect; inconclusive means small, poorly fitted or top-dose-only effect; inactive means no such curve, though single readings can be large or run the other way. Where a structure was tested more than once in an assay, its records may differ in their call.

Each compound was assayed against Histone-lysine N-methyltransferase EHMT2 (Homo sapiens) (UniProt Q96KQ7) (assay: qHTS Assay for Inhibitors of Histone Lysine Methyltransferase G9a). Settings: G9a H3K9 monomethylation, AlphaScreen, 2 h; series mostly up to 59 µM; activity, negative = inhibition: at the top concentration.
Histone-lysine N-methyltransferase EHMT2 (Homo sapiens), sequence (Q96KQ7 913-1193 limits assumed): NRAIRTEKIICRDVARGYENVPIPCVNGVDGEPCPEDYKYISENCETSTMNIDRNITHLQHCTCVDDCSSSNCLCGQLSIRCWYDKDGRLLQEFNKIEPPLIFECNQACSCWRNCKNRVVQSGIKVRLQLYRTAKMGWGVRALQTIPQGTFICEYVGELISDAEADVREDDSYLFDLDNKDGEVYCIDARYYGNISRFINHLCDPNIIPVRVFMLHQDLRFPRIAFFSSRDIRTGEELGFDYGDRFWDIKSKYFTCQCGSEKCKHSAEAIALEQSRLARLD
Outline: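 Quantitative HTS format: methyltransferase activity on a biotin-tagged H3K9 peptide is measured by AlphaScreen, using a rabbit anti-monomethyl-H3K9 antibody with streptavidin donor and anti-IgG acceptor beads. Final levels are 20 nM enzyme, 500 nM peptide, 20 uM SAM; 2 h RT.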
Further: nearly all actives have a fitted effect of over 75% in size.
On the % scale 0 is the no-effect control and ±100 the full control effect; potency means the concentration at half of the fitted maximal effect.

| Compound | activity, negative = inhibition | Potency |
| --- | --- | --- |
| CCCc1c(C(=O)N/N=C(\C)CCc2ccc(OC)cc2)nnn1-c1nonc1N | 20.9% [at 102 µM] (inactive) | – |
| O=C(O)c1cc(S(=O)(=O)N(Cc2ccccc2)c2cccc(C(F)(F)F)c2)ccc1Cl | 7.94% [at 102 µM] (inactive) | – |
| COC(=O)c1c(NC(=O)C(C)Oc2ccc(Cl)c(C)c2)sc(C)c1C (configuration not stated) | 3.93% (inactive) | – |
| Cc1cc(C)c(CN2CCN(C(=O)Cn3ccc(NC(=O)OCc4ccccc4)nc3=O)CC2)c(C)c1 | -47.4% [at 0.501 µM] (inactive) | – |
| COc1ccc(N/N=C2/CCCCC2=O)cc1 | – | 10 µM (active) |
| Cc1cccc(C)c1N1CCN(S(=O)(=O)N2CCOCC2)CC1 | – | 39.8 µM (active) |
| CC(C)(C)c1ccc(S(=O)(=O)N2CCN(C(=O)c3cc(-c4ccc(Br)cc4)n[nH]3)CC2)cc1 | 25.6% (inactive) | – |
| CCOc1cc(C2C(C(=O)c3ccco3)=C(O)C(=O)N2Cc2ccccc2)ccc1O (configuration not stated) | – | 44.7 µM (active) |
| O=C(CSc1nc(-c2ccco2)cc(C(F)(F)F)n1)N1CCc2ccccc2C1 | – | 12.6 µM (active) |
| O=C1NC(c2ccncc2)Nc2sc3c(c21)CCCC3 (configuration not stated) | – | 28.2 µM (active) |
| O=C1COc2ccc(C(=O)CSc3ccc(Br)cc3)cc2N1 | 8.05% [at 12.7 µM] (inactive) | – |
| CCC1(C)CC(=O)c2c(ccc3oc(C(=O)Nc4ccc(C(C)=O)cc4)c(C)c23)O1 (configuration not stated) | 1.06% (inactive) | – |
| O=S(=O)(NCC(c1ccco1)N1CCOCC1)c1cc(F)ccc1F (configuration not stated) | -0.918% (inactive) | – |
| CN(C(=O)c1ccno1)c1nnc(-c2cccnc2)s1 | 19.5% (inactive) | – |
| CCS(=O)(=O)Nc1cc(C(=O)OC)ccc1C(=O)OC | – | 2.82 µM (active) |
| Cn1c(=O)c2c(nc(SCC(=O)Nc3ccc(F)cc3)n2Cc2ccccc2)n(C)c1=O | 12.4% (inactive) | – |
| O=C(c1cccc(Br)c1)N1CCN(Cc2cc(=O)n3nc(-c4ccccc4)sc3n2)CC1 | -15.5% (inactive) | – |
| O=C(Nc1cccc2ccccc12)N1CCN(Cc2ccc3c(c2)OCO3)CC1 | 2.38% [at 12.7 µM] (inactive) | – |
| CC(C)(C)OC(=O)N[C@H](C(=O)OC(C)(C)C)c1ccc(Br)cc1 | 2.34% [at 0.501 µM] (inactive) | – |
| CN1C(=O)C[C@H](c2ccccc2)C1=O | -19.1% [at 12.7 µM] (inactive) | – |
| CC(C)C(=O)OCC(=O)Nc1ccc2c(c1)CCC2 | -28.4% (inactive) | – |
| COc1ccccc1N(C)S(=O)(=O)c1ccc(Cl)c(C(=O)Nc2ccncc2)c1 | 9.32% (inactive) | – |
| O=C(NCc1ccc(F)cc1)c1ccc(Cn2c(SCc3ccc(F)cc3)nc3cccnc32)cc1 | -9.12% (inactive) | – |

| Compound | activity, negative = inhibition | Potency |
| --- | --- | --- |
| CC1(C)O[C@@H]2[C@H](O1)[C@@H](COS(=O)(=O)O)O[C@H]2n1cnc2c(=O)[nH]cnc21 | 9.85% [at 2.33 µM] (inactive) | – |
| Cc1ccc(-c2nn3c(=O)cc(CN4CCN(C(=O)Nc5cccc(C(F)(F)F)c5)CC4)nc3s2)cc1 | 7.31% (inactive) | – |
| O=C(CCCC(=O)N1CCN(c2cccc(Cl)c2)CC1)c1ccccc1 | 53.4% [at 102 µM] (inactive) | – |
| COc1ccc(C(=O)c2oc3ccccc3c2NC(=O)COc2cccc(C)c2)cc1 | -4.56% (inactive) | – |
| O=C(NC1CCCCCC1)C1CCN(C(=O)c2ccc(Cl)cc2)CC1 | 6.11% [at 12.7 µM] (inactive) | – |
| C=CC(=O)c1ccc2ccccc2c1 | – | 1.26 µM (active) |
| O=C(Nc1nnc(C2CC2)s1)c1cc(Cl)sc1Cl | -5.4% [at 102 µM] (inactive) | – |
| Cc1cccc(N2CCN(C(=O)c3cnc(N4CCCC4)nc3C)CC2)c1C | 5.62% [at 12.7 µM] (inactive) | – |
| COc1ccc(C2=NOC(Cn3nc(C(=O)NCc4ccc5c(c4)OCO5)cc3-c3ccccc3)C2)cc1 (configuration not stated) | 1.74% [at 2.33 µM] (inactive) | – |
| C=C(C)COc1ccc(-c2ncncc2-c2ccc(OC)cc2)c(O)c1 | -21.2% [at 102 µM] (inactive) | – |
| O=C(CN1CCN(Cc2ccccc2)CC1)Nc1ccc(F)c(F)c1 | – | 7.08 µM (active) |
| COc1cc(C)ccc1OCCSc1nc2ccc(NC(=O)c3ccc(C)cc3)cc2s1 | 4.13% (inactive) | – |
| Cc1ccccc1-c1nc2scc(CCNC(=O)C(=O)Nc3ccc(F)cc3F)n2n1 | 5.22% (inactive) | – |
| O=C(c1ccc2c(c1)N(Cc1ccccc1)C(=O)c1ccccc1S2(=O)=O)N1CCC(Cc2ccccc2)CC1 | -0.698% (inactive) | – |
| O=C(c1ccccc1)N1CCN(c2ccc([N+](=O)[O-])c(NCc3ccco3)c2)CC1 | 44.5% [at 0.501 µM] (inactive) | – |
| O=C(COC(=O)c1ccccc1SCC(=O)N1CCCC1)Nc1ccccc1OC(F)F | 13.9% [at 0.501 µM] (inactive) | – |
| CCOc1ncccc1C(=O)Nc1ccc(S(=O)(=O)Nc2nc(C)cc(C)n2)cc1 | 108% [at 12.7 µM] (inactive) | – |
| CCOc1ccc(CCNC(=O)COC(=O)C2CCN(c3ccc(C(F)(F)F)cn3)CC2)cc1OCC | 4.55% [at 102 µM] (inactive) | – |
| COc1cccc(-c2nc(S(=O)(=O)c3ccccc3)c(N3CCOCC3)o2)c1 | -43% [at 12.7 µM] (inactive) | – |
| CCS(=O)(=O)c1ccc(-c2cccc(NC(=O)c3ccc(Br)o3)c2)nn1 | -22.3% [at 102 µM] (inactive) | – |
| CC1=C(C(N)=O)C(c2ccc3c(c2)OCO3)n2nc(-c3cccc(C)c3)nc2N1 (configuration not stated) | – | 0.355 µM (active) |
| C[C@@H](C(=O)Nc1ccc2ccccc2c1)[C@@H]1C[C@@]1(C)[C@@H](NC(=O)c1cccnc1)c1ccccc1 | – | 50.1 µM (active) |
| CC(C)N(Cc1nnc(-c2ccccc2Br)o1)C(=O)c1cc(Cl)nc2ccccc12 | -53.3% [at 12.7 µM] (inactive) | – |

| Compound | activity, negative = inhibition | Potency |
| --- | --- | --- |
| COc1ccc(C(=O)OCC(=O)c2ccc(Cl)s2)c(OC)c1OC | 25.4% (inactive) | – |
| Cc1ccccc1OCC(=O)Nc1ccc2c(c1)ncn2C | -10.2% [at 0.501 µM] (inactive) | – |
| C=C1CCC(N(O)c2cc(C)on2)C(=C)CCC2C1CC2(C)C (configuration not stated) | -0.801% [at 0.501 µM] (inactive) | – |
| C/C(=N/NC(=O)C1COc2ccccc2O1)c1ccco1 (configuration not stated) | 0.125% (inactive) | – |
| Cc1cccc(CS(=O)(=O)c2ncc(Cl)c(C(=O)Nc3ccc(F)cc3)n2)c1 | – | 28.2 µM (active) |
| COc1ccc(NC(=O)COC(=O)Cn2c(C)nc3ccccc32)cc1OC | -1.35% [at 102 µM] (inactive) | – |
| Cc1cccc(-n2ccnc2SCC(=O)Nc2cccc3ccccc23)c1C | – | 12.6 µM (active) |
| COc1ccc([C@H]2CC(=O)C=C(c3ccc(OC(F)(F)F)cc3)C2)cc1OC | -10% [at 2.33 µM] (inactive) | – |
| O=C(O)c1ccc(/C=N/Nc2nc(N3CCCCC3)nc(N3CCCCC3)n2)cc1 | 7.89% [at 102 µM] (inactive) | – |
| Cn1c(=O)c2cn(-c3cccc4ccccc34)cc2n(C)c1=O | 5.87% [at 2.33 µM] (inactive) | – |
| CC(=O)Nc1ccc(C(=O)N(C2=NC(C)CS2)c2ccc(Cl)cc2)cc1 (configuration not stated) | 16% [at 102 µM] (inactive) | – |
| O=c1c([N+](=O)[O-])cc(C(F)(F)F)cn1Cc1cccc(Cl)c1 | 71.8% (inactive) | – |
| O=C(CN1CCOCC1)Nc1ccc(NC(=O)CN2CCOCC2)c(Cl)c1 | -22.4% [at 102 µM] (inactive) | – |
| CCOc1ccc(CCNC(=O)CCc2nnc3ccc(N4CCCC4)nn23)cc1OCC | -10.3% [at 102 µM] (inactive) | – |
| COc1ccc(-c2csc(NC3OC(=O)c4ccccc43)n2)cc1 (configuration not stated) | 0.895% (inactive) | – |
| CN(C)CCOC(=O)C(c1ccccc1)C1(O)CCCC1 (configuration not stated) | 4.21% [at 2.33 µM] (inactive) | – |
| CCOC(=O)c1c(C)oc2nc(C)nc(N3CCN(c4ccc(OC)cc4)CC3)c12 | – | 12.6 µM (active) |
| Cc1ccc(C)c(N2CCN(C(=O)CN3C(=O)COc4ccc(S(=O)(=O)N5CCCCCC5)cc43)CC2)c1 | 1.44% (inactive) | – |
| Cc1ccc(OCCC(=O)OCC(=O)N2c3ccccc3NC(=O)C2(C)C)cc1 | -0.939% (inactive) | – |
| Cc1ccc2nnn(Cc3cccc(C(C)(C)C)c3O)c2c1 | 15.4% [at 2.33 µM] (inactive) | – |
| O=C(Nc1ccc(N2CCCCC2)cc1)c1cc(S(=O)(=O)N2CCOCC2)ccc1F | – | 17.8 µM (active) |
| CCc1ccc(-n2nc(C)c3c(C)cc(=O)n(CC(=O)Nc4ccc(F)cc4C)c32)cc1 | 13.4% (inactive) | – |
| O=C1CSC(c2cccc(F)c2)N1c1ccccc1F (configuration not stated) | -5.4% [at 12.7 µM] (inactive) | – |

| Compound | activity, negative = inhibition | Potency |
| --- | --- | --- |
| CCN(c1ccccc1)S(=O)(=O)c1ccc(OCC(=O)N2CCCC2)cc1 | 12.7% [at 2.33 µM] (inactive) | – |
| COc1ccc(NC(=O)CN(C)C(=O)c2n[nH]c3ccccc23)cc1 | -20.6% [at 102 µM] (inactive) | – |
| CC(OC(=O)CCCc1c[nH]c2ccccc12)C(=O)Nc1ccc(S(N)(=O)=O)cc1 (configuration not stated) | 14.8% [at 0.501 µM] (inactive) | – |
| c1cc(-c2nn[nH]n2)ccc1CN1CCCCC1 | -40.3% [at 102 µM] (inactive) | – |
| CC(=O)c1c(-c2ccccc2)c2ccccc2[nH]c1=O | -27.3% [at 102 µM] (inactive) | – |
| COc1cccc(OC)c1C(=O)Nc1nnc(C(C)C)s1 | -41.9% [at 102 µM] (inactive) | – |
| c1cncc(-c2nc(N3CCNCC3)c3ccccc3n2)c1 | 8.14% [at 0.501 µM] (inactive) | – |
| CCc1ccc(NC(=O)c2cc3c(=O)n(Cc4cccnc4)ccc3nc2C)cc1 | 4.59% (inactive) | – |
| Cc1ccc(Cl)cc1NC(=O)CSc1nc2ccccc2nc1Cc1ccccc1 | -2.39% (inactive) | – |
| CC(=O)OCCN(CCCn1c(-c2ccncc2)nc2ccccc21)c1nc(-c2ccc(C)cc2)cs1 | – | 56.2 µM (active) |
| Cc1ccccc1CNC(=O)c1ccc(NC(=O)N2CCCCc3ccccc32)cc1 | 15.8% (inactive) | – |
| CCN(CC)S(=O)(=O)c1nnc(NC(=O)COc2ccccc2Cl)s1 | – | 2.82 µM (active) |
| COc1ccc(S(=O)(=O)N(C)CC(=O)NCCCN2CCOCC2)cc1Cl | 10.6% (inactive) | – |
| S=C(NC1CCCCC1)NN1CCOCC1 | – | 50.1 µM (active) |
| CO/N=C(\C(=O)N[C@@H]1C(=O)N2C(C(=O)O)=C(COC(C)=O)CS[C@H]12)c1csc(N)n1 (stereo in doubt) | – | inactive and 44.7 µM (active) |
| CC1CCN(C(=O)C2CCN(S(=O)(=O)N3CCC4(CC3)OCCO4)CC2)CC1 | -9.21% [at 102 µM] (inactive) | – |
| CCCc1nc2ccccc2c(C(=O)OCC(=O)c2ccc3c(c2)NC(=O)CO3)c1CC | 16.7% [at 12.7 µM] (inactive) | – |
| Cc1ccc(/C=C(\C#N)C(=O)Nc2cc(C)ccc2C)cc1 | 1.04% (inactive) | – |
| CCN(CCCNC(=O)Cn1ncc2c3ccccc3n(C)c2c1=O)Cc1ccccc1 | 1.37% (inactive) | – |
| CCCNC(=O)CCc1c(C)nc2c(c(C)nn2-c2ccccc2)c1C | 38.4% [at 102 µM] (inactive) | – |
| CCN(CC(=O)Nc1ccc(OC)cc1)C(=O)c1ccc(=O)n(Cc2ccccc2)n1 | 25% (inactive) | – |
| COc1ccc(-c2nnc(SCC(=O)Nc3ccc(C(C)C)cc3)nc2-c2ccc(OC)c(OC)c2)cc1OC | -3.65% (inactive) | – |
| Cc1ccc(S(=O)(=O)N2CCCCC2)cc1NC(=O)[C@@H]1CCCN1C(=O)c1cccs1 | -7.65% [at 12.7 µM] (inactive) | – |
